# Test results published in PubChem BioAssay AID1497 (Sanford-Burnham Center for Chemical Genomics, 2009).
# In all, about 93,000 compounds went through this assay and about 500 (0.54%) were called active. Shown is part of a subset that was picked to be rich in actives. A number with no mark means an inactive call.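 Rule for the calls: active = primary inhibition of 50% or more at 10 µM, then 40% or more on retest; inactive = the rest.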
# Molecular target: Integrin beta-2 (Homo sapiens) + Integrin alpha-M (Homo sapiens) (UniProt P05107+P11215)
# Sequence (P05107 whole entry, looked up, other chains not shown): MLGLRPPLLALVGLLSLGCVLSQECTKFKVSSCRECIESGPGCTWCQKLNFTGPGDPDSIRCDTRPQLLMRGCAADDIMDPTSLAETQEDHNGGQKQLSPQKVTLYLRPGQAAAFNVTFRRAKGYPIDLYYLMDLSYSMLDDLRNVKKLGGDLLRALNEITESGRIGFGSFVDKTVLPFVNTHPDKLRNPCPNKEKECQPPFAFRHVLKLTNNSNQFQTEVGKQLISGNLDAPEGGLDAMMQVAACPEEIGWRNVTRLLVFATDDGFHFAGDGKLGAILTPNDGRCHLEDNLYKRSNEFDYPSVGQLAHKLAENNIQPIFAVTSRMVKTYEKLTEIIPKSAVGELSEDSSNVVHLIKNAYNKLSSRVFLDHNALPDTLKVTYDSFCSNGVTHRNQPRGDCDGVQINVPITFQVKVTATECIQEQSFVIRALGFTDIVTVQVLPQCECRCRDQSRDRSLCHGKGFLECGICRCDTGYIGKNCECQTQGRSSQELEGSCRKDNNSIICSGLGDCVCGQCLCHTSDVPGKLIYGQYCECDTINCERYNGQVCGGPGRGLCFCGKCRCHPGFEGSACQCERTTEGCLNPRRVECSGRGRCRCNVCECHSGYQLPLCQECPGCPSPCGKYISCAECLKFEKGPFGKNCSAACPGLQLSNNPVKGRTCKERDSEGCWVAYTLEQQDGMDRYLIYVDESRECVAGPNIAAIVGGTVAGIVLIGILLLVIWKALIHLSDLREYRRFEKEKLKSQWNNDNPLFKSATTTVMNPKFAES
# Test: antagonists of integrin CD11b/CD18-fibrinogen binding – K562 cells, luminescence, primary screen (AID 1497)
# Settings: K562 CD11b/CD18 adhesion to fibrinogen, ATPlite luminescence; at 10 µM; active compounds read high; Mn2+ added to activate the integrin
row,Compound,inhibition
1,COc1cccc(-c2nc3cc(C)ccc3o2)c1,21%
2,CC(C)C(=O)Nc1cccc(NC(=O)c2ccc([N+](=O)[O-])cc2Cl)c1,-3.1%
3,COC(=O)c1cc(Cl)c(NC(=O)c2ccco2)cc1OC,-6%
4,COc1ccc(CCNC(=O)CCn2c(=O)oc3ccccc32)cc1OC,-58.2%
5,O=C(NNC(=S)Nc1ccc(Br)cc1Cl)c1ccco1,89.9% (active)
6,Cc1c(C(=O)OC(C)C)sc(NC(=O)c2cccnc2)c1C#N,86% (active)
7,COc1ccc(CCNC(=O)CSc2nc(-c3ccc(OC)c(OC)c3)ccc2C#N)cc1,18.5%
8,N#Cc1c(NC(=O)c2ccc(N3CCOCC3)c([N+](=O)[O-])c2)sc2c1CCCC2,2.3%
9,CN(C)S(=O)(=O)c1cccc(NC(=S)N/N=C/C(=O)c2ccccc2)c1,14%
10,COc1ccc(C2c3c(C)nn(-c4ccccc4)c3NC(=O)N2c2ccccc2)cc1 (stereo not drawn),2.6%
11,Cc1cc(N2CCN(Cc3ccc4c(c3)OCO4)CC2)n2ncnc2n1,-10.2%
12,COc1ccc([N+](=O)[O-])cc1NC(=O)c1ccc(N(Cc2ccccc2C)S(C)(=O)=O)cc1,4%
13,CCCN(CC1COc2ccccc2O1)C(=S)Nc1ccc(C)cc1 (stereo not drawn),9.6%
14,Cn1c(CN2CCOCC2)nc2cc(NC(=O)c3ccc(Cl)cc3)ccc21,87.2% (active)
15,CCCCc1ccc(NC(=S)N2CCCC(CO)C2)cc1 (stereo not drawn),-5.8%
16,O=C(Oc1ccc([N+](=O)[O-])cc1)c1ccc(Cl)c(S(=O)(=O)N2CCCCC2)c1,8.6%
17,Cc1[nH]c2ccccc2c1/C=N/NC(=O)CNC(=O)c1ccc2c(c1)OCO2,-16%
18,CCCCC1N2CC3([N+](=O)[O-])CN1CC([N+](=O)[O-])(C2)C3(C)C (stereo not drawn),-3.2%
19,CC(=O)Nc1ccc(S(=O)(=O)Nc2nc(-c3ccc(C(C)(C)C)cc3)cs2)cc1,0.9%
20,Cc1c(C(=O)NCCN2C(=O)S/C(=C\c3cccs3)C2=O)cccc1[N+](=O)[O-],7%

row,Compound,inhibition
1,COC(=O)c1c(C)oc2ccc(N(C(=O)Oc3ccccc3)S(=O)(=O)c3ccccc3)cc12,2.5%
2,Cc1ccc2nc(SCc3cn4c(C)cc(C)nc4n3)[nH]c2c1,-5.6%
3,CCCCn1c(=O)c(CCC(=O)OCC(=O)Nc2ccc(C)c(Cl)c2)nc2ccccc21,6.4%
4,COc1ccc(Cn2c(=O)sc3ccccc32)cc1OC,75.8% (active)
5,Cc1[nH]n(-c2cccc(Cl)c2)c(=O)c1-c1ccc(Cl)cc1,94.7% (active)
6,O=C(N/N=C/c1cccc([N+](=O)[O-])c1)C1CC(=O)N(c2ccc(Br)cc2)C1 (stereo not drawn),-4.8%
7,Cc1cc([N+](=O)[O-])ccc1NC(=O)C1CCCO1 (stereo not drawn),24.2%
8,Cc1ccc(S(=O)(=O)Nc2nc3ccccc3nc2N2CCc3ccccc3C2)cc1,71.6%
9,CC(C)N1C(=O)N(c2ccccc2)C(C)(O)CC1(C)C (stereo not drawn),-10.1%
10,CC(C)[C@H](NC(=O)c1ccc(F)cc1)C(=O)OCC(=O)NC(=O)c1cccn1C,-23.1%
11,O=C(Nc1ccccc1)c1cccnc1Nc1ccccc1,-10.2%
12,CC1CCN(c2ccc(C(=O)NCc3ccc4c(c3)OCO4)cc2[N+](=O)[O-])CC1,6.9%
13,O=C(CCCCCNC(=O)c1ccccc1)N/N=C/c1ccccc1,9.3%
14,O=S(=O)(Nc1ccc(Oc2ncccn2)c(Cl)c1)c1ccc(F)cc1,-21.1%
15,CC(=O)N1CCN(CC(=O)Nc2ccc(SC(F)F)cc2)CC1,-3.7%
16,O=C(CN1CCN(c2ccccn2)CC1)N1CCc2ccccc21,5.5%
17,COCCCNC(=O)Cn1cc(/C=C(\C#N)C(=O)N2CCN(c3ccccc3)CC2)c2ccccc21,21.8%
18,Cc1nc2ccccc2cc1O,20.1%
19,COC(=O)c1ccc(NC(=O)c2ccccc2NS(=O)(=O)c2ccccc2)cc1,102% (active)
20,C/C(=C/C(=O)N1CCN(C)CC1)C(=O)O,-9.1%

row,Compound,inhibition
1,O=C(Nc1cccc(F)c1)c1coc(=O)c(Br)c1,-10.2%
2,C=CCNC(=S)NNC(=O)COc1c(Cl)cc(Cl)cc1Cl,-6.9%
3,N#CCOc1ccc(C2=NO[C@@H]3[C@@H]4C[C@@H]([C@H]5C(=O)N(c6ccc7c(c6)OCO7)C(=O)[C@@H]45)[C@H]23)cc1,-2%
4,CC(=O)N1C(C)c2ccccc2C(C)(C)CC12CCCCC2 (stereo not drawn),-35.8%
5,N#C/C(=C/c1cccc([N+](=O)[O-])c1)c1nnc2n1CCCCC2,2.5%
6,CC(C)NC(=S)N1CCN(C(c2ccccc2)c2ccccc2)CC1,-11.6%
7,COc1ccc(NC(=O)CC2C(=O)OCC3CCCCN32)cc1Cl (stereo not drawn),-8.3%
8,O=C(OCc1ccc(Br)cc1)c1cccc(-c2nnc(-c3ccccc3)o2)c1,6.5%
9,CCOC(=O)/C(C#N)=C/c1ccc(N2CCN(Cc3ccccc3)CC2)cc1,82.1%
10,O=C(Cc1coc2ccc3ccccc3c12)NCc1cccs1,-3.3%
11,Cc1cccc(CC(=O)N2CCN=C2SCc2ccc([N+](=O)[O-])cc2)c1,-1.1%
12,COc1ccc(NC(=O)c2ccc(OC)cc2)cc1,-5.7%
13,CC(C)COP(=O)(c1ccc(N(C)C)cc1)C(Nc1ccccc1)c1cccnc1 (stereo not drawn),-5.3%
14,CCN(c1ccc(NC(=O)COC(=O)CCc2nc3ccccc3n2-c2ccccc2)cc1)C(C)C,15.2%
15,COC(=O)N/N=C/c1ccc(-c2ccc(Cl)c(Cl)c2)o1,9.8%
16,COC(=O)c1ccc(C(=O)OC)c(NC(=S)N2CCN(c3cc(Cl)ccc3C)CC2)c1,5.6%
17,FC(F)Oc1ccccc1NC(=S)Nc1cccc(Cl)c1Cl,64.3%
18,CC(=C/c1ccccc1)/C=N/NC(=O)c1cc(C)oc1C,4.2%
